Only some compounds are listed: those with a hit (about 10% of all), similar ones and a draw of the others.
HPGD block: HPGD (human) dehydrogenase inhibition. P15428. purified HPGD, NADH fluorescence kinetic, PGE2 substrate. Potency, µM, for the others: at the highest dose activity change, negative = inhibition, actives largely listed as inhibitors. 150,000 tested, 4.3% active. AID 894; active = well fitted inhibition curve with a large enough effect, not every such curve was filed as active; inconclusive = small, poorly fitted or top-dose-only effect, or another doubt; inactive = no such curve, though single readings can be large or run the other way; also: potency is read from the fitted curve at half-maximal effect
Target sequence (P15428 whole entry, looked up): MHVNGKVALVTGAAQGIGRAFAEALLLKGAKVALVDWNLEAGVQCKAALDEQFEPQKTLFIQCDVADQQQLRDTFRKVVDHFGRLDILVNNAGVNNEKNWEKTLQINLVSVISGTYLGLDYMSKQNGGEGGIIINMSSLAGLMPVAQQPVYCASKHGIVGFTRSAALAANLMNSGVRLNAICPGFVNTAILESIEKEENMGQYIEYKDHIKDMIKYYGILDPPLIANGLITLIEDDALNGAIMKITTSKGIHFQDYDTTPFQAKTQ
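NADH formation kinetics: reaction with 30 uM PGE2 and 1 mM NAD+ (final), 20 nM enzyme, Tris-HCl pH 8 with Tween 20, after 15 min compound preincubation at room temperature. Fluorescence change, last versus first of five reads.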
12-hLO inh: inhibitors of human 12-lipoxygenase (ALOX12); Potency, µM (top dose mostly 57.1 µM), for inactives: at the top dose activity change, negative = inhibition, most hits filed as inhibitors; P18054; purified 12-hLO, xylenol orange hydroperoxide absorbance; 150,000 tested, 0.12% active; also: potency is read from the fitted curve at half-maximal effect; nearly all actives have a fitted effect of over 55% in size
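Purified human 12hLO (150 nM final) was preincubated with compounds for 15 min at room temperature in 25 mM Hepes pH 7.0, 0.01% Triton X-100, then reacted with 40 uM arachidonic acid for 30 min. Hydroperoxide was detected with ferrous iron/xylenol orange.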
PNC inhibitor: perinucleolar compartment assembly inhibition. PC3M PTB-GFP, PNC prevalence imaging, 16 h; stronger effect = lower value. activity change (PNC), negative = inhibition, % at 10 µM. 140,000 tested, 3.1% active;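 active = readout at or below -70, meaning at least 70% loss of cells showing the perinucleolar compartment, a nuclear body marking cancer cells; inconclusive = readout between -30 and a set limit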;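 also: plate controls were DMSO wells for no effect and camptothecin positive control wells for full effect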
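Read-out is percentage of cells bearing a perinucleolar compartment, from automated 20x imaging of fixed, Hoechst-stained PC3M PTB-GFP cells. Cells were seeded 4 h, then exposed 16 h to compound (23 nl of library stock) in duplicate plates.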
GLA inh pH 4.5: inhibitors of human alpha-galactosidase A at pH 4.5. 230,000 tested, under 10 active. purified enzyme, 4-MU-alpha-Gal fluorescence, pH 4.5. activity change, negative = inhibition, % at 105 µM. P06280. AID 1467;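 also: 0% = full activity with enzyme and -100% = basal without enzyme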
Target sequence (P06280 whole entry, looked up): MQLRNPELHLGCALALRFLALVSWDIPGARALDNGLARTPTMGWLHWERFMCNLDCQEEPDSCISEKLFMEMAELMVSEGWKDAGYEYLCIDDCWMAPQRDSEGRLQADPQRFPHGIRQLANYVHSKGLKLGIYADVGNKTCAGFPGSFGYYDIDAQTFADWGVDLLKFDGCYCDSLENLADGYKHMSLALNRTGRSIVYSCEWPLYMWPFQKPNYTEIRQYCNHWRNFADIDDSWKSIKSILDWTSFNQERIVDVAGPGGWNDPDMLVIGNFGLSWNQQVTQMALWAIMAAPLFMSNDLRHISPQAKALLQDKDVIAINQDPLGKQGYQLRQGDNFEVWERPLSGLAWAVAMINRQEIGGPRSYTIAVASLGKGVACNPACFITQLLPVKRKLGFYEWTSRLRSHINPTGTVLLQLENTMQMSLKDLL
GLA spleen mod: inhibits or activates alpha-galactosidase in human spleen homogenate | P06280 | human spleen homogenate, 4MU-alpha-Gal fluorescence, 40 min | Potency, µM (doses to about 80 µM), for inactives: top-dose activity change, negative = inhibition, most hits filed as inhibitors | 240,000 tested, 0.008% active;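 also: potency is read from the fitted curve at half-maximal effect; 0% = enzyme with vehicle and -100% = no enzyme basal signal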
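Inhibition or activation of alpha-galactosidase in human spleen homogenate is scored by 4-MU fluorescence after 40 min at 37C, pH 5.0, with 1 mM substrate. AC50s come from concentration-response fitted to the Hill equation.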
ALDH1A1 block: blocks purified human ALDH1A1 activity; Purified ALDH1A1, NADH fluorescence, propionaldehyde substrate; P00352; 220,000 tested, 7.3% active; Potency, µM (doses to about 75.3 µM), without a hit: at the top dose activity, negative = inhibition, actives largely listed as inhibitors; active = well fitted inhibition curve with a large enough effect, not every such curve was filed as active; inconclusive = small, poorly fitted or top-dose-only effect, or another doubt; inactive = no such curve, though single readings can be large or run the other way;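 also: potency is read from the fitted curve at half-maximal effect; plate controls were no enzyme wells and a reference inhibitor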
* marks the source's active call; other numbers are inactive results; u = inconclusive; x = no result given; [ ] = remark or other dose. Unless noted, calls follow the shape of the dose curve; as a rule, active = well fitted curve in the direction sought with a large enough effect; inconclusive = small, poorly fitted or top-dose-only effect, or another doubt; inactive = no such curve, though single readings can be large; an effect the other way counts as inactive or inconclusive. Unless noted, % is scaled to controls: 0 for no effect and ±100 for the full control effect.

SMILES	HPGD block	12-hLO inh	PNC inhibitor	GLA inh pH 4.5	GLA spleen mod	ALDH1A1 block
COc1cccc(-c2ccc(SCC(=O)N3CCc4ccccc43)nn2)c1	-22%	-2%	1	-6	6%	20µM*
CC1(C)CC(NC(=O)C23CCC(C)(C(=O)C2=O)C3(C)C)CC(C)(C)N1 (stereo not given)	x	x	x	x	-8%	10%
O=C(COc1ccccc1)Nc1cccc(-c2nc3cc4ccccc4cc3[nH]2)c1	u	-16%	-12	3	u	u
COC(=O)c1ccc(C(NC(=O)OCc2ccccc2)/C(C)=C/[C@@H](C)C(=O)NCCN2CCOCC2)cc1 (stereo not given in full)	-7%	1%	x	-3	8%	-5%
O=C(NCc1ccco1)c1ccccc1F	u	-3%	u	-25	1%	-4%
O=C(NC(=S)N1CCN(c2ccc(C(F)(F)F)cc2[N+](=O)[O-])CC1)c1cccs1	-14%	-13%	-24	-12	-8%	-7%
CCOC(=O)C1CCCN(C(=O)c2cc3c(-c4cccc(OC)c4)nn(C)c3s2)C1 (stereo not given)	-10%	-9%	u	-5	0%	u
CC1CCN(C(=O)c2ccc(S(=O)(=O)Cc3cccc(F)c3)c([N+](=O)[O-])c2)CC1	-25%	-1%	7	0	-5%	25µM*
CCOC(=O)N1CCN(C(=O)COc2cc(C)c(Cl)c(C)c2)CC1	x	x	x	0	10%	5%
CCCCOCCOCCOCCCC	-1%	3%	x	x	-6%	7%
Cc1ccc(C(C(=O)NC2CCCC2)N(Cc2ccc(F)cc2)C(=O)c2csnn2)o1 (stereo not given)	-6%	-5%	u	-16	5%	14µM*
Cc1ccc(S(=O)(=O)Nc2cc(C(=O)NCCN(C)C)ccc2N2CCCCC2)cc1	-6%	0%	56	-1	1%	16µM*
COc1ccc(NC(=O)N2CC3(CCN(C(=O)c4c(C)noc4C)CC3)C2)cc1	-22%	-1%	x	x	11%	u
CC(C)CNC(=O)CC(=O)NN=C1CCCC1	-6%	0%	-113*	-2	-7%	-2%
COc1ccc(/C=N/NC(=S)NC2CCS(=O)(=O)C2)cc1OC (stereo not given)	u	-2%	-100*	1	-4%	-14%
O=C(C1CCN(C2CCN(Cc3ccc4c(c3)CCO4)CC2)CC1)N1CCOCC1	x	x	x	4	-1%	-20%
CCOC(=O)C1=C(C)N(C)C(=O)NC1c1cc2c(cc1[N+](=O)[O-])OCO2 (stereo not given)	x	x	x	-1	1%	-6%
Cc1ccccc1OCc1n[nH]c(=S)n1Cc1ccccc1	14µM*	-23%	4	-20	5%	-13%
COc1cc2c(cc1OC)C(=O)OC2	-17%	6%	x	0	-9%	8%
CCCCCCCN[C@H]1CCC[C@@H]1CCCCCCC(=O)O	-4%	-1%	x	-9	5%	-2%
Cc1c(OCc2nn[nH]n2)ccc2c(-c3ccccc3)cc(=O)oc12	13µM*	-4%	26	2	-2%	16µM*
Cc1cccn2c(CN(C)CCC3CCCCO3)c(C(=O)N3CCCCC3)nc12 (stereo not given)	x	x	x	-1	10%	3.2µM*
O=c1cc(N2CCc3ccccc32)[nH]c(=O)n1-c1ccc(Br)cc1	28µM*	-8%	-14	-4	3%	u
COc1ccc(N(Cc2cc(=O)[nH]c3ccccc23)C(=O)c2ccco2)cc1	-13%	-20%	-1	-10	-13%	14µM*
O=C(c1cc(-c2ccccc2)n[nH]1)N1CCc2c([nH]c3ccccc23)C1c1ccccn1 (stereo not given)	x	x	x	-4	-4%	2%
SMILES	HPGD block	12-hLO inh	PNC inhibitor	GLA inh pH 4.5	GLA spleen mod	ALDH1A1 block
CCn1c(COc2ccc(C)cc2)nnc1SCC(=O)NNC(=O)c1ccc(OC)cc1	1%	-1%	-83*	6	6%	-8%
COc1cc(C=C2C(=O)c3ccccc3C2=O)cc(OC)c1OC	x	x	x	-8	-3%	1.6µM*
Cc1nc2cccc([N+](=O)[O-])c2n1CCCN(C)C	-1%	2%[11.4 µM]	x	x	x	u
COC(=O)c1c(NC(=O)Cn2nc(C(F)F)cc2C(F)F)sc(C)c1C	28µM*	-9%	u	-22	3%	11µM*
Cc1ccsc1/C=N/n1c(-c2ccccn2)n[nH]c1=S	28µM*	-28%	u	4	12%	u
Nc1sc(-c2ccccc2)c(Cc2ccccc2)c1C(=O)O	x	x	x	7	-4%	10µM*
Cc1ccc(OCCCCn2ccnc2)c([N+](=O)[O-])c1	x	x	x	-17	3%	1.6µM*
CC(NC(=O)CCc1ccccc1)c1cc2c(cc1Cl)OCCO2 (stereo not given)	-4%	2%	u	2	5%	u
O=C(NC(Nc1nc2ccc([N+](=O)[O-])cc2s1)(C(F)(F)F)C(F)(F)F)c1ccccc1Cl	-2%	u	-119*	-12	-23%	u
CCS(=O)(=O)N1CCN(c2ccccc2F)CC1	1%	-3%	14	-1	1%	1%
O=C(Nc1cc(S(=O)(=O)Nc2ccc(Cl)cc2)ccc1N1CCCCC1)c1ccc(F)cc1Cl	u	-7%	u	-13	-2%	32µM*
O=C1C2=C(CCCC2)C(=O)N1CNc1ccccc1	x	x	x	-1	1%	9%
Nc1nc(SCCc2ccccc2)c2[nH]cnc2n1	u	-3%[11.4 µM]	x	x	x	u
CCN(CC)S(=O)(=O)c1ccc(C(=O)N2CCc3ccccc32)cc1	x	x	x	-5	5%	5µM*
CCc1nc(SCC(=O)c2cc(C)ccc2C)n[nH]1	40µM*	-13%	u	-4	8%	u
Cc1ccc(-n2ncc(C(=O)Nc3cc(Cl)cc(Cl)c3)c2C2CCNCC2)cc1C	x	x	x	2	-11%	u
CC1=C(C(=O)OC2CCCC2)C(c2ccc(C)o2)C2=C(CC(c3cccs3)CC2=O)N1 (stereo not given)	-19%	-13%	u	-13	3%	14µM*
O=C(NC(NC(=S)Nc1ccccc1)C(Cl)(Cl)Cl)c1cccc(Cl)c1 (stereo not given)	-8%	u	8	-1	-2%	u
CCOC(=O)NC(NC(=O)OCC)C(=O)c1ccccc1	-8%	2%	u	-3	6%	12%
O=C1c2oc3ccc(Cl)cc3c(=O)c2C(c2ccccn2)N1CCCN1CCOCC1 (stereo not given)	-29%	-2%	-23	-5	-1%	7.9µM*
Cc1ccc(C)n1CCN1CCN(CC(=O)Nc2cc(C(F)(F)F)ccc2Cl)CC1	-13%	-2%	30	2	-2%	28µM*
C[C@@H]1[C@H]2CC[C@@H]3[C@@H]4CC=C5C[C@@H](N(C)C)CC[C@]5(C)[C@@H]4CC[C@@]32CN1C	-9%	0%[25.6 µM]	x	5	-4%[29.1 µM]	-10%[20.9 µM]
CN(Cc1ccccc1)Cn1ccnc1	-8%	3%[11.4 µM]	x	x	x	-6%[13.5 µM]

Assay outcomes (PubChem BioAssay)
